The results in this text go back to PubChem BioAssay (NCI).

The panel holds about 83,000 compounds, 20% with a hit somewhere; the sample as a whole holds those more often.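 The endpoint reported here, percent growth, reads 100 for growth as untreated, 0 for no net growth and -100 for all cells dead.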 Activity calls are given as the source filed them.

The assay deals with CCRF-CEM leukemia. Put plainly: NCI-60 one-dose screen, 48 h (100 = growth as untreated, 0 = no growth, -100 = all killed). The settings on record: 10 µM unless noted. How it is done: Growth inhibition of the CCRF-CEM human tumor cell line is measured as a screen for anti-cancer activity. Cells are grown in 96 well plates and exposed to the test compound for 48 hours. Compounds are tested at a single concentration, which is 10^-5 M for most compounds. The reported endpoint is percent growth (GI% or GIPRCNT), where numbers from 0 - 100% represent growth inhibition, and numbers from -100% - 0 represent cell death. For example, a value of 40 represents 60% growth inhibition. A value of 0 means no net growth occurred over the course of the experiment. A value of -40 indicates 40% of cells at the beginning of the experiment died by the end of the experiment. A value of -100 means all cells are dead at the end of the experiment.
NCI-60 Human Tumor Cell Lines Screen was performed using the standard one-dose NCI protocol, which is described in more detail at https://dtp.cancer.gov/discovery_development/nci-60/default.htm.
Compounds with GIPRCNT values below 10 were considered active. Activity score was based on GIPRCNT using the following formula: […]
Score is 0 for GIPRCNT values of 100 or above, 50 for GIPRCNT values of 0, and 100 for GIPRCNT values of -100.
Take `O=C(O)C(=Cc1c2ccccc2cc2ccccc12)C(=O)O`: the growth was 101% (inactive).
For `COc1cc(-c2n[nH]nc2-c2ccc3c(c2)OCCO3)cc(OC)c1OC` the value was 5.78% (active); for `O=C1NCC(c2cc3ccccc3[nH]c2=O)Nc2ccccc21` (stereo not given), 110% (inactive).
For `O=C(Nc1ccc(F)c(Cl)c1)c1n[nH]c(=O)c2ccccc12` the value was 105% (inactive); for `COc1cc(NC(=O)CCl)ccc(=O)c1`, 39.7% (inactive); for `Clc1nc(Cl)c2ncn(C/C=C/Cn3cnc4c(Cl)nc(Cl)nc43)c2n1`, 18.2% (inactive).
For `O=C(c1ccccc1)C(Cl)C(Cl)c1ccccc1` (stereo not given) the value was 5.75% (active); for `O=C(OCCCCOC(=O)n1cnc2ccccc21)n1cnc2ccccc21`, 101% (inactive); for `C=CCn1c(C)nc2ccc(Nc3nc(Nc4ccc(F)cc4)nc4ccccc34)cc21`, 22.5% (inactive).
On to `CC(C)N(Cc1ccc(CN(C(=O)CCl)C(C)C)cc1)C(=O)CCl`, for which the growth was -29.4% (active).
For `CCCCC(N)(C(=O)O)C1CCCC1` (stereo not given) the value was 97.9% (inactive); for `COC(=O)CC/C(C)=N\Nc1ccc([N+](=O)[O-])cc1`, 35% (inactive).
For `Nc1ccccc1C#C/C=C\C#Cc1cccc(O)c1` the value was 32% (inactive).
For `c1ccc([P+](CCC[P+](c2ccccc2)(c2ccccc2)c2ccccc2)(c2ccccc2)c2ccccc2)cc1` the value was 45.8% (inactive).
In the case of `COc1ccc(/C=C/C(=O)c2cccc(B(O)O)c2)cc1O`, the growth is 37.3% (inactive).
For `O=C(Nc1ccc(I)cc1)c1cc([N+](=O)[O-])ccc1O` the value was 28.4% (inactive); for `COc1ccc(-c2nc3sccn3c2-c2ccnc(NCCNS(=O)(=O)c3ccc(C(F)(F)F)cc3)n2)cc1`, 9.58% (active).
Turning to `COc1cc2nc(N3CCC[C@@H](NC4=CC(=O)c5ccccc5C4=O)C3)nc(N)c2cc1OC`, the growth was -20.9% (active).
For `COc1cccc2nc(Nc3ccc(NC(=O)c4ccc5ncccc5c4)cc3)ccc12` the value was 69.4% (inactive); for `CCOC(=O)/C=C\C(=O)NC(N)=O`, 93.9% (inactive); for `Cc1cc(C)c(NC(=O)c2sc3nc4c(cc3c2N)CN(Cc2ccccc2)CC4)c(C)c1`, 16.6% (inactive).
For `COc1cc(Cn2c(SCC(=O)Nc3cc(OC)c(OC)c(OC)c3)nc3ccccc3c2=O)cc(OC)c1OC` the value was 101% (inactive); for `O=P([O-])(O)OP(=O)([O-])O.[NH-][C@H]1CCCC[C@@H]1[NH-].[OH-].[OH-].[Pt+4]`, 98.4% (inactive).
Regarding `Nc1c(C(=O)Nc2ccccc2)sc2nc3c(cc12)CN(Cc1ccccc1)CC3`, the growth is 98.6% (inactive).
For `CCCCCCCCCCn1cc[n+](C)c1` the value was 111% (inactive).
For `CCn1cc(C(=O)O)c(=O)c2cc(F)c(N3CCN(S(=O)(=O)c4c(C)cc(C)cc4C)CC3)cc21` the value was 81.8% (inactive); for `C[N+](C)(C)c1ccc(CC2c3ccccc3-c3ccccc32)cc1`, 69.9% (inactive).
For `NC(=O)c1cccc(N2Cc3ccccc3OC3=C2C(=O)c2c(O)ccc(O)c2C3=O)c1` the value was -8.27% (active); for `CN1CCN(CCCOc2ccc3nc(Nc4ccc(C(F)(F)F)c(Cl)c4)ccc3c2)CC1`, 3.91% (active); for `O=C(Cc1c(F)cccc1Cl)Nc1ccc(S(=O)(=O)Nc2ncccn2)cc1`, 61.6% (inactive).
Regarding `CN(C)c1nc(N)c(N=O)c(N)n1`, the growth is 112% (inactive).
For `Cc1ccc(Nc2ncnc3c2sc2ncccc23)cc1` the value was 116% (inactive); for `Clc1ccc2c(c1)NC1(CCSc3ccccc31)n1nccc1-2` (stereo not given), 95.7% (inactive); for `FC(F)(F)c1cccc(-n2nnc3cnc(Nc4ccc(N5CCCCC5)cc4)nc32)c1`, 34.1% (inactive).
For `O=C1Nc2cc(Cl)ccc2/C1=C/c1ccc(N2CCOCC2)s1` the value was 99.8% (inactive); for `COc1ccc(/C=C/c2cc(N3CCOCC3)c3cc(F)c(F)cc3n2)cc1OC`, 12.3% (inactive); for `CC1(C)OC2COC3(C(=O)O)OC(C)(C)OC3C2O1` (stereo not given), 128% (inactive).
For `COc1ccc(C2CC(c3cccs3)=NN2c2ccc(S(=O)(=O)NC(=O)NCc3cccc(OC)c3)cc2)cc1` (stereo not given) the value was 88.1% (inactive); for `O=C(Nc1cccc(C(F)(F)F)c1)Nc1ccc(OCc2nnc(-c3ccccc3)o2)c(F)c1`, 8.15% (active); for `O=Nc1c(-c2c(O)[nH]c3ccc([N+](=O)[O-])cc23)[nH]c2ccc(O)cc12`, 0.486% (active).
